Source: PubChem BioAssay (Tox21)
“And” between values parts separate entries of the source, which are not always exact repeats. Equal entries are not always repeated. Inconclusive results are not listed. Some structures have more than one record in an assay (separate samples or runs), and their calls can disagree. The source made the active and inactive calls. Calls come from the whole dose curve; as a rule, active = well fitted cell-killing curve with a large enough effect in the repeat runs; inconclusive = weak or mixed curves, or effect the other way; inactive = no such curve, though single readings can be large or run the other way.

Test: qHTS assay to identify small molecule antagonists of the thyroid receptor (TR) signaling pathway - cell viability counter screen (AID 743064); note: nearly all actives have a fitted effect of over 50% in size
Settings: GH3.TRE-Luc viability, CellTiter-Fluor, 24 h; series mostly up to 70.3 µM; activity change, negative = cytotoxic: at the top concentration
Source text: National Center for Advancing Translational Sciences [NCATS]
NIH Chemical Genomics Center [NCGC]
U.S. Environmental Protection Agency [EPA]
National Institutes of Environmental Health Sciences [NIEHS]
National Toxicology Program [NTP]
U.S. Food and Drug Administration [FDA]
Thyroid receptor (TR), a nuclear hormone receptor, plays an important role in development, proliferation, differentiation, metabolism, brain function, and cardiovascular system. […] To profile the Tox21 10K compound library in TR signaling, a cell-based GH3-TRE-Luc assay (GH3.TRE-Luc cell line, developed by the laboratory of Dr. Albertinka J. Murk, Wageningen University) was used to measure the inhibition of TR. GH3 (rat pituitary tumor) cells stably expressing a TR activity sensor consisting of two TR response elements and a luciferase reporter gene. The cytotoxicity of the Tox21 compound library against the GH3.TRE-Luc cell line was tested in parallel by measuring the cell viability using CellTiter-Fluor assay (Promega, Madison, WI) in the same wells.
Tox21 Assay Protocol Summary:
GH3.TRE-Luc cells were dispensed at 1500 cells/4 uL/well into 1536-well white solid bottom plates using a Multidrop Combi dispenser (Thermo Fisher Scientific Inc., Waltham, MA). After the assay plates were incubated at 37 C for 4 hours, 23 nL of library compound or DMSO controls was transferred to the assay plates by a pintool station (Kalypsys, San Diego, CA), followed by addition of 1 ul of T3 (1 nM, final concentration in the wells) to stimulate TR transactivation. The assay plates were incubated at 37 C for 23.5 h, and then 1 uL of CellTiter-Fluor reagent (Promega, Madision, WI) of measuring cytotoxicity was added to each well using a Bioraptr Flying Reagent Dispenser (FRD) workstation (Beckman Coulter, Indianapolis, IN, USA). The plates were incubated at 37C and 5% CO2 for additional 30 min, and fluorescence intensity was measured by a ViewLux plate reader (PerkinElmer, Shelton, CT).
% is set by controls: 0 for no effect and ±100 for the full control effect; potency is the fitted concentration of half-maximal effect.

SMILES | Potency | activity change, negative = cytotoxic
Nc1ccncc1 | inactive | –
C#CCOS(=O)OC1CCCCC1Oc1ccc(C(C)(C)C)cc1 (stereo not given) | 6.86 µM (active) | –
OCC(O)CO | inactive | –
c1cc(OCC2CO2)ccc1Cc1ccc(OCC2CO2)cc1 (stereo not given) | 43.5 µM (active) and 48.6 µM (active) | –
c1ccc(P(c2ccccc2)c2ccccc2)cc1 | inactive | –
c1ccc(-c2cccc(-c3ccccc3)c2)cc1 | inactive | –
O=Cc1ccco1 | inactive | –
CCCCN(CC)c1c([N+](=O)[O-])cc(C(F)(F)F)cc1[N+](=O)[O-] | 54.5 µM (active) | –
O=P(Oc1ccccc1)(Oc1ccccc1)Oc1ccccc1 | – | -1.38% (inactive)
CN(C)c1ccc(C(=O)c2ccc(N(C)C)cc2)cc1 | 30.3 µM (active) and inactive | –
CC(C)Oc1cc(-n2nc(C(C)(C)C)oc2=O)c(Cl)cc1Cl | 53.7 µM (active) | –
C=CCN(CC=C)C(=O)C(Cl)Cl | – | 17.6% (inactive)
C=C(C)C(=O)OCC1CO1 (stereo not given) | inactive | –
Oc1c(Cl)c(Cl)c(Cl)c(Cl)c1Cl | 26.8 µM (active) | –
CC(O)CCO (stereo not given) | inactive | –
C[C@]12CCC(=O)C[C@@H]1CC[C@@H]1[C@@H]2CC[C@]2(C)[C@@H](O)CC[C@@H]12 | inactive | –
Clc1nc(Cl)nc(Cl)n1 | – | -0.0616% (inactive)
COP(=O)(OC)OC | – | -10.1% (inactive)
N[C@@H](Cc1ccc(N(CCCl)CCCl)cc1)C(=O)O | 10.6 µM (active) and 26.2 µM (active) | –
C1=Cc2cccc3cccc1c23 | – | -2.3% (inactive)

SMILES | Potency | activity change, negative = cytotoxic
N#Cc1cc(Br)c(O)c(Br)c1 | inactive | –
C=C(C)[C@H]1Cc2c(ccc3c2O[C@@H]2COc4cc(OC)c(OC)cc4[C@@H]2C3=O)O1 | 841 nM (active) and 8.75 µM (active) and 4.86 µM (active) | –
CNC(=O)Oc1cccc2c1OC(C)(C)O2 | inactive | –
CC(C)c1ccc(CO)cc1 | inactive | –
CC(C)=CC1C(C(=O)OCc2coc(Cc3ccccc3)c2)C1(C)C (stereo not given) | – | -3.08% (inactive)
Oc1cc(Cl)ccc1Cl | inactive | –
C[C@]12CCC(=O)C(O)=C1CC[C@@H]1[C@@H]2CC[C@]2(C)C(=O)CC[C@@H]12 | inactive | –
O=P(O)(O)CCCl | – | 8.26% [at 95 µM] (inactive)
O=[N+]([O-])c1c(Cl)c(Cl)c(Cl)c(Cl)c1Cl | 54.5 µM (active) | –
Nc1cccnc1 | – | 10.3% (inactive)
CC(C)C(=O)OCC(C)(C)C(OC(=O)C(C)C)C(C)C (stereo not given) | – | 28.9% (inactive)
CCCCOCCOP(=O)(OCCOCCCC)OCCOCCCC | 54.5 µM (active) and inactive | –
Cc1cccc(N)c1N | – | 6.7% (inactive)
CCOP(=S)(OCC)O/N=C(\C#N)c1ccccc1 | inactive | –
Brc1ccc(Oc2cc(Br)c(Br)cc2Br)c(Br)c1 | 48.9 µM (active) | –
COc1ccc(C=O)cc1 | – | 2.34% (inactive)
C#C[C@]1(O)CC[C@H]2[C@@H]3CCC4=CC(=O)CC[C@]4(C)[C@H]3CC[C@@]21C | inactive | –
CCCCC(CC)COC(=O)c1ccc(C(=O)OCC(CC)CCCC)c(C(=O)OCC(CC)CCCC)c1 (stereo not given) | – | 5.79% (inactive)
Nc1ccc(Cl)c(Cl)c1 | inactive | –
Cc1cc(C)cc(C)c1 | inactive | –
